Records with an inconclusive call do not appear. Activity calls are given as the source filed them. How the source made its calls, unless noted: active means hit-call score of the fitted dose curve at least 0.9, where 1 is the maximum; inconclusive means response in the unintended direction; inactive means score below 0.9.

Assay [1] has as its target Cellular tumor antigen p53 (Homo sapiens) (UniProt P04637). Description: TOX21_p53_BLA_p4_ratio: Tox21 HCT-116 p53 Agonism Beta-lactamase Assay, Ratio, Phase 4 (AID 2283601). The essentials:
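HCT116 cells carrying an inducible beta-lactamase reporter were plated at 4000 cells/well, rested 5 h, then exposed to compounds in DMSO (217-fold dilution) for 16 h at 37C. CCF4-AM substrate was loaded 2 h at room temperature; 460/530 nm emission ratio scored gain-of-signal versus DMSO.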

Assay [2] can be described thus: Tanguay_ZF_120hpf_MORT_legacy: (Legacy) Oregon State University Tanguay Lab 120 Hour Post-fertilization zebrafish Assay for Mortality (AID 2283633).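 On AC50: fitted as increase in binary mortality versus DMSO negative control.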 A digest of the protocol: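 Mortality endpoint from a multiplexed whole-embryo zebrafish screen. Dechorionated wild-type embryos received compound at 6 hpf and remained under static exposure at 28C until 120 hpf, with death noted as a present/absent call.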

Assay [3] can be described thus: Tanguay_ZF_120hpf_YSE_legacy: (Legacy) Oregon State University Tanguay Lab 120 Hour Post-fertilization zebrafish Assay for Yolk Sac Edema (AID 2283634). The essentials:
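Readout: presence or absence of yolk sac edema at 120 hpf, fitted upward against DMSO controls. Exposure ran statically from 6 hpf in dechorionated embryos kept at 28C.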

Assay [4] can be described thus: Tanguay_ZF_120hpf_AXIS_legacy: (Legacy) Oregon State University Tanguay Lab 120 Hour Post-fertilization zebrafish Assay for Body Axis Malformation (AID 2283635).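 On AC50: potency for an increased fraction of larvae scored with body axis malformation.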 The essentials: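 Static 6–120 hpf chemical exposure of dechorionated wild-type 5D zebrafish, one per well at 28C; morphology endpoint scored binary at 120 hpf relative to DMSO control.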
Assay [5] is described as follows: Tanguay_ZF_120hpf_EYE_legacy: (Legacy) Oregon State University Tanguay Lab 120 Hour Post-fertilization zebrafish Assay for Eye Malformation (AID 2283636).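 Further: binary presence or absence of eye malformation scored by brightfield in 120 hpf larvae.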 The essentials: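 Dechorionated wild-type Tropical 5D zebrafish embryos were exposed statically from 6 hpf, one per well, to 120 hpf at 28C in sealed, foil-covered plates with 0.64% DMSO. Eye malformation was scored present/absent by brightfield microscopy against DMSO controls.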

The nature of assay [6]: Tanguay_ZF_120hpf_JAW_legacy: (Legacy) Oregon State University Tanguay Lab 120 Hour Post-fertilization zebrafish Assay for Jaw Malformation (AID 2283638). The essentials: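 Static waterborne exposure of dechorionated wild-type (Tropical 5D) zebrafish from 6 to 120 hpf at 28C, 0.64% DMSO vehicle; 5uM trimethyltin chloride served as positive control. Jaw morphology recorded as binary at 120 hpf.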

A short description of assay [7]: Tanguay_ZF_120hpf_PE_legacy: (Legacy) Oregon State University Tanguay Lab 120 Hour Post-fertilization zebrafish Assay for Pericardial Edema (AID 2283640).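 On AC50: potency for increased incidence of pericardial edema versus DMSO baseline.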 A digest of the protocol:
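Read-out is the presence or absence of pericardial edema at 120 hpf under brightfield, with gain of signal fitted against DMSO controls. Larvae (5D wild-type) were statically exposed at 28C with 0.64% final DMSO.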

The nature of assay [8]: Tanguay_ZF_120hpf_BRAI_legacy: (Legacy) Oregon State University Tanguay Lab 120 Hour Post-fertilization zebrafish Assay for Brain Malformation (AID 2283641). The essentials: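 Brain malformation in Tropical 5D zebrafish was recorded as a binary endpoint after static compound exposure from early development to 120 hpf at 28C. Activity was analysed against DMSO as negative control.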

Assay [9] can be described thus: Tanguay_ZF_120hpf_SOMI_legacy: (Legacy) Oregon State University Tanguay Lab 120 Hour Post-fertilization zebrafish Assay for Somite Malformation (AID 2283647). A digest of the protocol: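 5D WT zebrafish; chorion removed 4 hpf; 1 embryo/well from 6 hpf; static exposure to 120 hpf, 28C, 0.64% DMSO final. Endpoint: somite malformation, binary, brightfield. Mortality excluded.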

A short description of assay [10]: Tanguay_ZF_120hpf_PFIN_legacy: (Legacy) Oregon State University Tanguay Lab 120 Hour Post-fertilization zebrafish Assay for Pectoral Fin Malformation (AID 2283648).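 Further: each larva judged yes or no for fin defect by brightfield with dead larvae skipped.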 The essentials: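 Tropical 5D wild-type embryos, dechorionated with pronase at 4 hpf, were placed singly in wells at 6 hpf and statically exposed until 120 hpf at 28C, sealed and dark, with 0.64% (vol/vol) final DMSO; pectoral fin malformation scored present/absent.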

Assay [11] is described as follows: Tanguay_ZF_120hpf_CFIN_legacy: (Legacy) Oregon State University Tanguay Lab 120 Hour Post-fertilization zebrafish Assay for Caudal Fin Malformation (AID 2283649). A digest of the protocol:
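Embryos were collected from Tropical 5D wild-type adults and dechorionated at 4 hpf. At 6 hpf each was exposed, one per well, at 0.64% DMSO and 28C. At 120 hpf fin morphology was scored; dead embryos were excluded.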

Assay [12] is described as follows: Tanguay_ZF_120hpf_CIRC_legacy: (Legacy) Oregon State University Tanguay Lab 120 Hour Post-fertilization zebrafish Assay for Circulatory Malformation (AID 2283651). A digest of the protocol: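 Tropical 5D wild-type embryos, dechorionated with pronase at 4 hpf, were placed singly in wells at 6 hpf and exposed statically at 28C to 120 hpf (0.64% DMSO final). Circulatory malformation was scored present/absent by brightfield microscopy.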

A short description of assay [13]: Tanguay_ZF_120hpf_NC_legacy: (Legacy) Oregon State University Tanguay Lab 120 Hour Post-fertilization zebrafish Assay for Notochord and Tail Malformation (AID 2283656). A digest of the protocol:
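Dechorionated 5D zebrafish, 1/well from 6 hpf; static exposure to 120 hpf, 28C, sealed, dark; final DMSO 0.64% v/v. NC scored binary (present/absent); dead embryos not scored. Fit vs DMSO baseline, gain direction.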

Assay [14] in a line: Tanguay_ZF_120hpf_SNOU_legacy: (Legacy) Oregon State University Tanguay Lab 120 Hour Post-fertilization zebrafish Assay for Snout Malformation (AID 2283637). A digest of the protocol:
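Tropical 5D wild-type zebrafish embryos, dechorionated with pronase at 4 hpf, were exposed singly from 6 hpf to 120 hpf statically at 28C in 0.64% DMSO. Snout malformation was scored present/absent by brightfield microscopy, fitted against DMSO.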

A short description of assay [15]: Tanguay_ZF_120hpf_OTIC_legacy: (Legacy) Oregon State University Tanguay Lab 120 Hour Post-fertilization zebrafish Assay for Otic Vesicle Malformation (AID 2283639). The essentials:
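Tropical 5D wild-type zebrafish embryos were exposed statically in sealed, foil-covered plates at 28C until 120 hpf, with 0.64% (vol/vol) DMSO final. Otic vesicle malformation was scored present/absent by brightfield microscopy, with DMSO as baseline.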

Assay [16] in a line: Tanguay_ZF_120hpf_PIG_legacy: (Legacy) Oregon State University Tanguay Lab 120 Hour Post-fertilization zebrafish Assay for Pigmentation Malformation (AID 2283650). A digest of the protocol:
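Tropical 5D wild-type zebrafish embryos, dechorionated with pronase at 4 hpf, were exposed singly from 6 hpf to 120 hpf statically at 28C in sealed, dark plates with 0.64% DMSO; pigmentation scored present/absent by brightfield microscopy, fitted against DMSO.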

The nature of assay [17]: Tanguay_ZF_120hpf_SWIM_legacy: (Legacy) Oregon State University Tanguay Lab 120 Hour Post-fertilization zebrafish Assay for Swim Bladder Malformation (AID 2283654).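 Further: swim bladder malformation in each larva scored yes or no under brightfield.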 A digest of the protocol: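 Dechorionated Tropical 5D wild-type embryos, placed singly from 6 hpf, were statically exposed at 28C to 120 hpf with 0.64% DMSO final; swim bladder malformation was scored present/absent by brightfield microscopy, gain of signal relative to DMSO controls.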

The nature of assay [18]: Tanguay_ZF_120hpf_TRUN_legacy: (Legacy) Oregon State University Tanguay Lab 120 Hour Post-fertilization zebrafish Assay for Truncated Body (AID 2283655). The essentials: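 5D wild-type larvae; pronase dechorionation; static exposure 6→120 hpf, 28C; DMSO 0.64% final; 5uM trimethyltin chloride positive control. Readout: presence/absence of truncated body, analyzed relative to DMSO.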

Read-out in assay [19]: kallikrein-3 (KLK3), KLK3 (gene 354)
The experiment in a line: LTEA_HepaRG_KLK3: Life Technologies and Expression Analysis (LTEA) Assay for kallikrein-3 (KLK3) using HepaRG (AID 2283652; active means hit-call score of the fitted dose curve at least 0.9, where 1 is the maximum; inactive means score below 0.9). Conditions: mRNA level, 48 h; actives raise or lower the signal. A digest of the protocol: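 Differentiated human HepaRG cells in serum-free induction medium exposed 48 h in duplicate, eight-point half-log series from 100 uM in 0.5% DMSO. KLK3 mRNA by qRT-PCR, normalised to ACTB, GAPDH, POLR2A; bidirectional fit versus DMSO.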

Read-out in assay [20]: solute carrier (SLC22A6), SLC22A6 (gene 9356)
The experiment in a line: LTEA_HepaRG_SLC22A6: Life Technologies and Expression Analysis (LTEA) Assay for solute carrier (SLC22A6) using HepaRG (AID 2283653; active means hit-call score of the fitted dose curve at least 0.9, where 1 is the maximum; inactive means score below 0.9). To be noted: mRNA level, 48 h; actives raise or lower the signal. A digest of the protocol:
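This endpoint tracks SLC22A6 mRNA induction or suppression in human HepaRG cultures after 48 h dosing, concentrations reaching 100 uM. Values derive from bidirectional fitting against DMSO controls.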

Cellular tumor antigen p53 (Homo sapiens), sequence (P04637 whole entry, looked up): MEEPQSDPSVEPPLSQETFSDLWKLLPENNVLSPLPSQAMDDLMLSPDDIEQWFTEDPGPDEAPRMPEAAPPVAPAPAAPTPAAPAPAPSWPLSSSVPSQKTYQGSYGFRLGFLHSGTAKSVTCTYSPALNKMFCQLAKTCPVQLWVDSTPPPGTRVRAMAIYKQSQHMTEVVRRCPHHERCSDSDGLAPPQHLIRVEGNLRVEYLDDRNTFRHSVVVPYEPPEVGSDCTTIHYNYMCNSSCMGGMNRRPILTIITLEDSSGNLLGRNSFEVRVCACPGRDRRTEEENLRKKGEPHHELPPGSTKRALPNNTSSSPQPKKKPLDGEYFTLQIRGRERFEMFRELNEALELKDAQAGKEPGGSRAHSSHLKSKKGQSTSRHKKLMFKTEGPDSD

With `CO/N=C(/C1=NOCCO1)c1ccccc1Oc1ncnc(Oc2ccccc2Cl)c1F`, the outcome in assay [1], in assay [3], in [5], in assay [6], in [8] and in assay [9] was inactive. For the same molecule, the result in [10], in assay [12] and in assay [13] was inactive. Further, the AC50 in assay [2] is 2.4 µM (active); in assay [4] it was 5.15 µM (active); in [7], 0.936 µM (active); in assay [11] it was 6.85 µM (active).

In the case of `O=C(O)c1c(Cl)ccc2cc(Cl)cnc12`, the molecule was classed as inactive in assay [2], in assay [3], in assay [4], in [5], in assay [14] and in [6]. The molecule was classed as inactive in assay [15], in [7], in [10], in assay [11], in assay [16] and in assay [17]. Moreover, the outcome in [13] was inactive.

Turning to `CCCN(CC)CC1COC2(CCC(C(C)(C)C)CC2)O1` (stereo not given), the molecule was classed as inactive in assay [2], in assay [3], in [4], in [5], in [14] and in assay [6]. The result in [15], in assay [7], in assay [8], in assay [9], in assay [10] and in assay [11] was inactive. Further, the molecule was classed as inactive in assay [16], in [12], in assay [17] and in [18].

`Cc1cc(C)nc(Nc2ccccc2)n1`: the molecule was called inactive in assay [2], in [3], in [5], in [14], in [6] and in [15]. In addition, the molecule was classed as inactive in assay [7], in assay [8], in assay [9], in assay [10], in assay [11] and in assay [16]. The outcome in [12], in assay [17], in [18] and in assay [13] was inactive.

Turning to `CC1(C)CON(Cc2ccccc2Cl)C1=O`, the result in assay [2], in [3], in [5], in assay [14], in assay [6] and in assay [15] was inactive. Besides, the molecule was classed as inactive in [7], in [8], in [9], in assay [10], in assay [11] and in assay [16]. Moreover, the molecule was classed as inactive in assay [12], in assay [17], in [18] and in assay [13].

Regarding `CCC(C)n1c(=O)[nH]c(C)c(Br)c1=O` (stereo not given), the molecule was classed as inactive in assay [2], in assay [3], in assay [5], in assay [14], in [15] and in assay [7]. The outcome in assay [8], in [9], in [10], in assay [11], in assay [16] and in [12] was inactive. In addition, the result in [19], in [20] and in assay [17] was inactive.

On to `COC(=O)N(C(=O)N1CO[C@@]2(C(=O)OC)Cc3cc(Cl)ccc3C2=N1)c1ccc(OC(F)(F)F)cc1`, for which the AC50 in assay [1] was 37.6 µM (active). The call in [2], in [3], in assay [5], in assay [14], in assay [6] and in assay [15] was inactive. The result in [7], in assay [8], in assay [9], in assay [10], in assay [11] and in assay [16] was inactive. For the same molecule, the molecule was called inactive in assay [12], in assay [17] and in assay [13].

The AC50 is the concentration giving half of the maximal activity seen.

The values are drawn from PubChem BioAssay (EPA / NIEHS).
